Bioassay records (PubChem)
KKLEB tox = cytotoxicity in KKLEB CF airway cells, primary screen, cytotoxicity control for CF NF-kB inhibitor project, cell-based, uHTS, fluorescence assay plates. KKLEB CF airway cells viability, ATPlite luminescence, overnight; active compounds read low; cells stimulated with P. aeruginosa culture filtrate. activity change (cytotoxicity), % at 5 µM. actives 0.36% (n = 360,000). AID 602141, 2011;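 active = corrected activity change at or below -50% at 5 µM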
CF NFkB block = inhibitors of PAF-induced NF-kB signaling, primary screen, cell-based, GFP fluorescence, uHTS. KKLEB NF-kB-GFP reporter, GFP fluorescence overnight. inhibition, % at 5 µM. actives 0.86% (n = 360,000). AID 588850, 2011;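 active = at least 50% inhibition at 5 µM, scaled per plate between neutral and stimulator controls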;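 also: PAF is a Pseudomonas aeruginosa culture filtrate used as stimulus; plate controls were PAF-stimulated DMSO wells for no effect and unstimulated DMSO wells for full effect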
TROY signal inh = inhibitors of TROY-driven NF-kB signaling, primary screen, Q293 LMP1-TROYcd cells, NF-kB luciferase, uHTS | Q293 LMP1-TROYcd NF-kB luciferase reporter, 4 h | inhibition, % at 10 µM | actives 0.98% (n = 360,000) | AID 1347056, 2019;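 active = compounds whose plate-normalised and pattern-corrected inhibition of the luciferase reporter signal at the single screening dose is 50% or more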
TWEAK-Fn14 inh = inhibitors of TWEAK-Fn14 signaling, primary screen, luciferase reporter cells, uHTS. TWEAK-stimulated Fn14 reporter cells, luciferase luminescence, 8 h. actives 2% (n = 360,000). inhibition, % at 10 µM. AID 1159606, 2016; in the data active = inhibition above about 50%
Peg3 promoter = Peg3 promoter-driven luciferase inhibitors, primary screen, cell-based, HeLa, luciferase luminescence; HeLa PEG-Prom luciferase reporter, overnight; inhibition, % at 20 µM; actives 1.7% (n = 360,000);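 active = inhibition of at least 50% at 20 µM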
HIF-2a inh = HIF-2a reporter inhibitors, primary screen, luminescence, 786-0 RCC cells; inhibition, % at 18.8 µM; actives 0.72% (n = 360,000); 786-0 RCC cells HIF-2a reporter, luciferase luminescence, overnight;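 active = inhibition of the luminescence signal of 40% or more relative to plate controls, in a single-dose primary screen at 18.75 µM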
* marks the source's active call; other numbers are inactive results; i = inactive; nt = not tested or not shown. Sampled rows, rich in hits. Any-hit rate of the full collection: about 4%.

SMILES	KKLEB tox	CF NFkB block	TROY signal inh	TWEAK-Fn14 inh	Peg3 promoter	HIF-2a inh
CC(=O)Nc1ccc(CNc2nc(NC(C)C)nc3cc(-c4ccccc4)sc23)cc1	-56*	-28	-94	-233	65*	-31
c1ccc2oc(-c3csc(NCC4CCCO4)n3)cc2c1 (stereo not given)	-1	-8	-10	80*	-279	-295
O=C(Nc1ccc(Br)cc1)C1CCN(C(=O)c2ccco2)CC1	13	-6	-14	55*	1	7
COc1ccc2sc(-c3ccccc3OC)c(-c3ccc(OC)nc3)c2c1	14	-18	-27	-6	-67	-128
COc1ccc(-c2cnc3c(NC=O)cc(-c4cc(OC)c(OC)c(OC)c4)cn23)cc1OC	-25	-9	7	25	65*	-1
COc1cc2nc(SCc3ccc(C(F)(F)F)cc3)n(Cc3cccs3)c(=N)c2cc1OC	1	0	-1	17	25	12
O=S(=O)(Nc1ccc(O)c2ccccc12)c1cccs1	-8	86*	28	82*	21	13
Cc1sc(NC(=O)/C=C/c2ccc3c(c2)OCO3)nc1-c1ccccc1	11	-21	27	88*	-41	-54
Cc1cc(-n2c(SCc3ccccc3F)nc3n[nH]c(C)c3c2=N)ccc1Cl	-4	-6	2	1	21	-1
COc1ccccc1NC(=O)CCCC(=O)OCC(F)(F)C(F)F	6	-24	2	63*	11	-13
NC(=O)C1(C(=O)O)OC1(c1ccc(Cl)cc1)c1ccccc1Cl (stereo not given)	7	-1	-20	-1	-11	3
OCc1cccc(-c2cnc3c(Nc4cccc(OC(F)(F)C(F)F)c4)nccn23)c1	-13	7	42	57*	-210	-247
Cc1ccc(CS(=O)(=O)c2ccc(C(=O)N3CCCCC3)cc2[N+](=O)[O-])cc1	-7	-18	19	24	21	9
CSC1SCC2C(=O)N(C)C(C(C)C)C(=O)OCC(NC(=O)c3cnc4ccccc4n3)C(=O)NC(C)C(=O)N(C)C1C(=O)N(C)C(C(C)C)C(=O)OCC(NC(=O)c1cnc3ccccc3n1)C(=O)NC(C)C(=O)N2C (stereo not given)	-37	96*	65*	92*	99*	63*
O=S(=O)(Nc1nc2ccccc2nc1OCC(F)(F)F)c1cccs1	24	-11	-42	13	5	7
O=C(c1ccccc1)N1CCN(S(=O)(=O)c2cccs2)CC1	4	10	19	11	7	2
COc1cccc(-c2nc(NC3CCCC3)c3ccccc3n2)c1O	6	-12	71*	-2	42	-56
COc1cccc(/C=N/NC(=O)c2c(-c3ccccc3)noc2C)c1OC	1	-15	8	14	-2	12
COc1ccc(C)cc1NC(=O)c1cc(C2CC2)nc2c1c(C)nn2C1CCS(=O)(=O)C1 (stereo not given)	10	-4	-8	-12	19	9
COC(=O)CSc1nc(N2CCCCC2)c2c(c1C#N)CCCC2	-6	13	-17	91*	21	21
O=C(O)c1ccc(N/N=C/c2ccc(-c3ccccc3Cl)o2)cc1	8	33	14	51*	-81	-130
Cn1c(N)c(C(=O)COC(=O)c2cc(S(=O)(=O)N3CCOCC3)ccc2F)c(=O)n(C)c1=O	-10	-8	36	-16	89*	-15
COc1ccc2c(c1)CC=C1C2CCC2(C)C(=O)C(=NO)CC12 (stereo not given)	-24	54*	-30	-26	-27	-80
COc1ccc(CC(=O)Nc2ccc(S(=O)(=O)N(C)C3CCN(C)CC3)cc2)cc1	6	7	-15	-18	-16	6
CC1=NN(c2cccc(Cl)c2)C(=O)C1	0	1	13	-1	5	-7
SMILES	KKLEB tox	CF NFkB block	TROY signal inh	TWEAK-Fn14 inh	Peg3 promoter	HIF-2a inh
COc1ccc(OC)c2nc3c(C(=O)NCCN(C)C)cccc3nc12	11	-222	-2	-23	90*	7
CCCNC(=O)c1cn(CC)c2cc(N3CCN(C(=O)c4ccco4)CC3)c(F)cc2c1=O	26	-21	25	5	19	10
CCOC(=O)C1CCN(C2=NC(=O)/C(=C/c3ccc(Cl)cc3)S2)CC1	-2	-1	5	-30	24	23
O=C(c1ccncc1)N1CCN(c2cc(-c3ccccc3)nc3cc(-c4cccc(Cl)c4)nn23)CC1	-7	4	23	70*	47	-26
C#CCOCCOCCOCCNc1nc(N2CCN(C(=O)CCCCCCCCCCNC(=O)[C@@H](CCSC)n3cc(CCO)nn3)CC2)nc(N2CCN(C(=O)CCCCCCCCCCNC(=O)[C@@H]([C@H](C)O)n3cc(C)nn3)CC2)n1	16	-4	-28	23	-42	-3
Cc1ccc(C)c(NC(=O)C(Sc2ncnc3ccccc23)c2ccccc2)c1 (stereo not given)	-21	9	-4	14	59*	15
Cc1ccc(S(=O)(=O)N2C(c3ccc(Cl)c(Cl)c3)CC=C(C(=O)O)C2c2ccc(Cl)cc2)cc1 (stereo not given)	nt	nt	nt	nt	nt	-21
CCc1ccc(/C=C2\SC(=S)N(CCCC(=O)N3CCN(C)CC3)C2=O)cc1	-15	22	40	-6	25	38
CC1=NOC(=O)/C1=C\c1ccc(-c2ccc(Cl)cc2Cl)o1	-3	-26	0	43	108*	56*
COc1ccc(CCN(/C=C2\Sc3ccccc3C2=O)C(C)=O)cc1OC	-14	17	56*	0	14	-5
Cc1ccc(C(=O)/C=C/c2ccccc2[N+](=O)[O-])cc1	-6	-27	-63	30	28	-198
COC(=O)c1ccsc1NC(=O)c1ccco1	-21	22	-31	-2	-5	-27
COc1cc(-n2c(=O)c3ccccc3n(Cc3cccc(F)c3)c2=O)cc(OC)c1OC	7	7	3	-13	11	17
O=C(CN(Cc1cccs1)S(=O)(=O)c1ccc(S(=O)(=O)NC2CCCCC2)cc1)Nc1ccccc1	-10	-10	27	69*	47	16
O=C(/C=C/Nc1ccccc1F)c1ccc(Br)cc1	-10	-18	-7	45	-254	-127
CCn1c(-c2ccccc2)csc1=Nc1ccc(S(=O)(=O)O)cc1	9	4	15	7	22	22
Cc1ccc(C(=O)N/C(=C/c2ccc(Cl)cc2)C(=O)NCC2CCCO2)cc1 (stereo not given)	7	-8	18	77*	-5	22
Cc1ccc(-n2c(C)cc(C(=O)COC(=O)c3c(C)noc3C)c2C)cc1	-3	5	6	15	-212	-214
CC1CCCCN1S(=O)(=O)c1ccc(C(=O)Nc2nnc(-c3ccccc3Cl)o2)cc1 (stereo not given)	13	12	2	-13	42	21
